Experimental data taken from the supplement of paper PMC10338343.
± gives the standard deviation.

tested on: MILI (PIWIL2) piRISC loaded with L1MC piRNA (26 nt); experiment: pre-steady-state target cleavage rate (min^-1); guide: L1MC piRNA 5'p-UAACUAAAUACUAUGCAAGCUGUAGG; MIWI and MILI are mouse PIWI proteins and EfPiwi is from a freshwater sponge; tags in brackets are library labels; higher = faster piRNA-guided slicing of the target; conditions: auxiliary factor: 500 nM mouse GTSF1
How it was run: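 Cleave-'n-Seq: a transcribed, DNA-blocked target RNA library (0.1 nM) was mixed with 1 nM active affinity-purified piRISC carrying one synthetic guide, with or without 500 nM GTSF1 partner protein, in HEPES–potassium acetate buffer at 33 °C for 0–8 or 0–960 min. Uncleaved targets were sequenced and normalised to depth and to weakly complementary targets. Three trials were pooled, and k3 was capped at 0.0001 min^-1. The pre-steady-state cleavage rate came from a burst-and-steady-state fit.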

| Sequence | pre-steady-state target cleavage rate |
| --- | --- |
| UCCUCCUACAGCUUGCUAUGUAUUUACAAA | 0.00653 ± 0.0036 |
| UCCUGGAACAGCUUGCAAUCUAUUUAGUAA | 0.025 ± 0.0099 |
| UCCUGGAUGUGCUUGCAUAGUAUAUAGUUA | 0.083 ± 0.014 |
| UCCUGGAUCAGCAAGCAUAGUAUUUAGAAA | 0.101 ± 0.013 |
| UCCUGGUACAGCUUGCAUAGUUUUUUCAAA | 0.0153 ± 0.0075 |
| UCCUGGAUCAGCUUGCAUAGUAUUUUCUAA | 0.0634 ± 0.017 |
| UCCUGGAACAGCUUGGAUACUAUUUAGUUA | 0.0744 ± 0.017 |
| UCCUGGAACAGCUUCGAUAGUAUUUAGAAA | 0.0923 ± 0.021 |
| UCCUGGAUGUCGAACGUAACUAUAUAGUUA | < 0.0001 |
| UCCUGGUACUGCUUGCAUAGAAUUUAGUUA | 0.0381 ± 0.017 |
| UCCUGGAUGUGCUUGCAUAGUUUUUUGUUA | 0.0102 ± 0.0056 |
| UCCUGGAUGAGCUUGCAUUGUAUUUACUUA | 0.031 ± 0.012 |
| UCCUCCUACAGCUUGCAUAGAAUAUAGUUA | 0.0822 ± 0.019 |
| UCCUGGAUGUCCUUGCAUAGUAAAAAGUUA | 0.0137 ± 0.0059 |
| UCCUGGAAGUCCUUGCAUAGUAUUUUCAAA | 0.0197 ± 0.0079 |
| UCCUGGAUGAGCUUGCAUAGUUUUUACUUA | 0.00548 ± 0.0051 |
| UCCUGGAUGUGCUUGCAUAGUAUUUUCAAA | 0.00462 ± 0.0044 |
| UCCUGGAUGUCGAUGCAUAGUAUUUAUGUUA | 0.106 ± 0.022 |
| UCCUGGAUGUCGAACCAUAGUUAAUAGUUA | < 0.0001 |

| Sequence | pre-steady-state target cleavage rate |
| --- | --- |
| UCCUCCUACAGCUUGCAUACUUUUUAGUUA | 0.00693 ± 0.0043 |
| UCCUGGAACAGCUUGCAUAGAAUUUACAAA | 0.0177 ± 0.0082 |
| UCCUGGAUGUGCUUGCAUUGAAUUUAGUUA | 0.00465 ± 0.0038 |
| UCCUCCUACAGCUUGCAUAGUUAAUACAAA | 0.014 ± 0.0056 |
| UCCUGGAACAGCAUGCAUAGUAUUUACAAA | 0.182 ± 0.035 |
| UCCUGGAACAGCUUGCAAUCUAUUUAGUUA | 0.0258 ± 0.0054 |
| UCCUGGUACAGCUUGCAUAGAUAUUAGUUA | 0.0155 ± 0.005 |
| UCCUGGAACAGCUUGCUUAGUAUUUAGAAA | 0.142 ± 0.029 |
| UCCUGGAUGUCGAAGCAUAGUAUUAAGUAA | 0.0172 ± 0.0065 |
| UCCUGGAUGACCUUGCAUAGUAUUUAGUAA | 0.152 ± 0.019 |
| UCCUGGAUGAGCUUGCAUUGUAUUUUGUUA | 0.0997 ± 0.015 |
| UCCUGGUACACCUUGCAUAGUAUUUACUUA | 0.108 ± 0.041 |
| UCCUGGAACACGUUGCAUAGUAUUUAGAAA | 0.187 ± 0.034 |
| UCCUGGAUCAGCUUGCAUAGAAUUUACAAA | 0.00722 ± 0.0036 |
| UCCUGGAACAGCUUGCAUACUAUAUAGUUA | 0.0332 ± 0.0099 |
| UCCUGGAACAGGUUGCAUAGUAUUUACAAA | 0.0582 ± 0.013 |
| UCCUGGAUGACCUUGCAUAGUAUUUAGAAA | 0.133 ± 0.038 |
| UCCUGCUACAGCUUGCAUAGUAUUUACAAA | 0.153 ± 0.039 |
| UCCUGGUACAGGUUGCAUAGAAUUUAGUUA | 0.0804 ± 0.021 |
